This is an account of results in PubChem BioAssay (NCI).

Compounds without any hit were thinned out: in the full panel of roughly 79,000, 15% have a hit. The source made the active and inactive calls. Rule as the data show it: active = growth inhibition above about 70%; inactive = the rest.

The test can be described thus: NCI Yeast Anticancer Drug Screen. Data for the rad52 strain (AID 147).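 Also: 0% = growth of vehicle-treated control cultures.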 As to conditions: S. cerevisiae rad52 mutant growth inhibition; at 11.0 µM; stronger effect = higher value. The essentials: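 Yeast strain carrying a DNA damage repair alteration was exposed to test compounds. Growth inhibition was measured relative to vehicle-treated controls.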
`CN(C)CC(CN(C)C)C(=O)/C=C/c1ccc(Cl)cc1Cl`: the growth inhibition is 14% (inactive).

Regarding `c1ccc2c(c1)ccn2CCc1c[nH]c2ccccc12`, the growth inhibition is -20% (inactive).

Turning to `Cc1ccccc1NC(=O)c1c(C)oc2c1C(=O)c1ccccc1C2=O`, the growth inhibition is 3% (inactive).

With `CC(C)OC(=O)NNc1c(Cl)cc(Cl)cc1Cl`, the growth inhibition is 2% (inactive).

Turning to `COc1ccc2nc3cccc([N+](=O)[O-])c3c(NCCNCCO)c2c1`, the growth inhibition is 95% (active).

For the compound `COc1ccc2c(c1)CCCC(Br)C2=O` (stereo unspecified), the growth inhibition is 27% (inactive).

Turning to `CCC(OC(C)=O)C1CC(C(C)C)CCC1C` (stereo unspecified), the growth inhibition is 4% (inactive).

For `O=S(=O)(c1cccc(C(F)(F)F)c1)N1c2ccccc2-n2cccc2C1c1cccnc1` (stereo unspecified), the growth inhibition is 87% (active).

On to `c1ccc(-c2cc(C3CO3)c3ccccc3n2)cc1` (stereo unspecified), for which the growth inhibition was 19% (inactive).

Consider `COc1ccc(/C=C2\SC(=S)N(/C=C3\C(=O)N(c4ccccc4)N=C3C)C2=O)cc1OC`, for which the growth inhibition is 25% (inactive).

On to `CC1=CC(=C(c2ccc(N)c(C)c2)c2ccc(N)c(C)c2)C=CC1=N`, for which the growth inhibition is 47% (inactive).

Turning to `CC1C(c2ccccc2)SC(=N)N1C` (stereo unspecified), the growth inhibition is -2% (inactive).

Take `CC(/C=C/c1ccc([N+](=O)[O-])o1)=N/N1CC(CN2CCOCC2)OC1=O` (stereo unspecified): the growth inhibition was 48% (inactive).

Regarding `C=CC(C)(C)N1C(=O)C(C(C)=O)=C(O)C1Cc1c[nH]c2ccccc12` (stereo unspecified), the growth inhibition was -2% (inactive).

As to `O=C1c2cccc3cccc(c23)C(=O)N1CCNCCN1C(=O)c2cccc3cccc(c23)C1=O`, the growth inhibition was 5% (inactive).

Turning to `Cc1ccc([N+](=O)[O-])c2c(NCCC[N+](C)(C)[O-])c3ccccc3nc12`, the growth inhibition is 8% (inactive).

With `COC(=O)C(Cc1c[nH]c2ccccc12)N1CN(C)c2ccccc2C1=O` (stereo unspecified), the growth inhibition was 0% (inactive).

Consider `O=C(/N=N/C(=O)Oc1ccccc1)Oc1ccccc1`, for which the growth inhibition was -52% (inactive).

For the compound `COc1cc([C@@H]2c3cc4c(cc3[C@@H](NC(=O)NO)[C@H]3COC(=O)[C@H]23)OCO4)cc(OC)c1O`, the growth inhibition was 10% (inactive).

Regarding `CC1(C)CC(=O)C(/C=N/c2nc(-c3ccc(Br)cc3)cs2)=C(O)C1`, the growth inhibition is 53% (inactive).

On to `CCOC(=O)/C(=C/c1cccc(Cl)c1)N(CC)CC`, for which the growth inhibition is 12% (inactive).

Consider `CC(C)OC(=O)NNc1cccc(Cl)c1`, for which the growth inhibition is 57% (inactive).

Turning to `CCC(=O)C1=C(O)c2cc(OC)ccc2CC1C(=O)OC` (stereo unspecified), the growth inhibition is 7% (inactive).

As to `O=S(=O)(NC1CCCC(c2ccccc2)C1)c1ccccc1` (stereo unspecified), the growth inhibition was 3% (inactive).

As to `COc1ccc2nc3cccc([N+](=O)[O-])c3c(NCCCCCC(=O)O)c2c1`, the growth inhibition was 97% (active).

`CCO/C=C1\SC(=S)N(c2ccc(OCC)cc2)C1=O`: the growth inhibition is 0% (inactive).

For the compound `COc1cc(OC)c(CSCC(NC(=O)OCC2c3ccccc3-c3ccccc32)C(=O)O)c(OC)c1` (stereo unspecified), the growth inhibition is 48% (inactive).

Consider `COC(=O)c1ccccc1N=NNc1cccc(SC)c1`, for which the growth inhibition is 23% (inactive).

On to `CC1=NN(C(=O)c2ccccc2O)C(=O)/C1=C/c1ccco1`, for which the growth inhibition was 76% (active).

As for `COc1ccccc1NC(=O)c1ccc(Cl)cc1`, the growth inhibition was 4% (inactive).

Consider `CC(C)=CCC/C(C)=C/CN1C(=O)C=CC1=O`, for which the growth inhibition was 99% (active).

With `O=C1CSC(c2ccccc2)N1c1ccc(-c2ccc(-n3c(-c4ccccc4)nc4ccccc4c3=O)cc2)cc1` (stereo unspecified), the growth inhibition was 3% (inactive).

For `N#CC1OB(O)c2ccccc21` (stereo unspecified), the growth inhibition was -5% (inactive).

`O=C(NCCNCCNC(=O)c1cc(-c2ccccc2)nc2ccccc12)c1cc(-c2ccccc2)nc2ccccc12`: the growth inhibition was -3% (inactive).

For `Brc1ccc(B2Nc3ccccc3N2)cc1`, the growth inhibition was 29% (inactive).

For the compound `CCOP(=O)(OCC)/C(C#N)=C/c1cccc(Oc2ccccc2)c1`, the growth inhibition is 60% (inactive).
